From the supplement of paper PMC12669032

Key:
Experiment in all cases: growth AUC relative to DMSO control (median of replicates) (fraction); higher = more growth (less inhibition), active = hit call of the paper
Conditions in all cases: 20 µM; 24 h;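 active = AUC reduced over 20% with Padj below 0.05 in at least 2 of 3 replicates; inactive = otherwise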
[1] = system: Akkermansia muciniphila
Procedure, shortened: (§1)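 For each compound at 20 µM (1% DMSO), gut bacterial monocultures seeded at OD600 0.05 grew anaerobically in mGAM at 37 °C in round-bottom 96-well plates. Hourly OD600 readings over 24 h gave growth curves whose minimum OD was set to 0. Area under these curves was normalised to the plate median of solvent-only wells, or to row and column medians on the industrial chemical plate. Values are medians of three biological replicates grown on separate days.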

[2] = system: Bacteroides caccae
Procedure, shortened: as §1

[3] = system: Bacteroides clarus
Procedure, shortened: as §1

[4] = system: Bacteroides dorei
Procedure, shortened: as §1

[5] = system: Bacteroides stercoris
Procedure, shortened: as §1

[6] = system: Bacteroides thetaiotaomicron
Procedure, shortened: as §1

[7] = system: Bacteroides uniformis
Procedure, shortened: as §1

[8] = system: Bifidobacterium longum subsp. longum
Procedure, shortened: as §1

[9] = system: Clostridium difficile
Procedure, shortened: as §1

[10] = system: Collinsella aerofaciens
Procedure, shortened: as §1

Measured: growth AUC

CC(C)N(C(=O)CS(=O)CC(=O)O)c1ccc(F)cc1 (stereo not given)
inactive: [1] 0.994 | [2] 0.965 | [3] 0.94 | [4] 0.969 | [5] 0.988 | [6] 0.987 | [7] 0.958 | [8] 1.03 | [9] 1.01 | [10] 1

c1ccc2c(c1)Cc1ccccc1-2
inactive: [1] 1.04 | [2] 1.02 | [3] 1 | [4] 1.03 | [5] 1.04 | [6] 1 | [7] 1 | [8] 0.925 | [9] 1.01 | [10] 1.01

CN1CCC[C@H]1c1cccnc1
inactive: [1] 0.753 | [2] 0.995 | [3] 0.997 | [4] 1.04 | [5] 1 | [6] 0.984 | [7] 0.981 | [8] 1.01 | [9] 0.951 | [10] 1.04

COc1nc(N)nc(NC(C)(C)C)n1
inactive: [1] 1.01 | [2] 0.996 | [3] 0.965 | [4] 1.03 | [5] 0.967 | [6] 1.01 | [7] 1 | [8] 1.01 | [9] 0.98 | [10] 0.959

CCN(CC)C(=O)SCc1ccccc1Cl
inactive: [1] 0.931 | [2] 1.02 | [3] 0.985 | [4] 1 | [5] 1.01 | [6] 0.983 | [7] 0.957 | [8] 0.965 | [9] 0.996 | [10] 1.01

O=c1oc(-c2ccccc2)nc2ccccc12
inactive: [1] 0.96 | [2] 1.01 | [3] 0.984 | [4] 0.979 | [5] 0.955 | [6] 0.966 | [7] 0.971 | [8] 0.947 | [9] 0.994 | [10] 0.976

CCOC(=O)c1nc(C(Cl)(Cl)Cl)n(-c2ccc(Cl)cc2Cl)n1
inactive: [1] 0.908 | [2] 1 | [3] 1 | [4] 0.99 | [5] 0.861 | [6] 0.966 | [7] 0.968 | [8] 0.983 | [9] 0.983 | [10] 0.952

CN(C)C(=O)Nc1cc(C(C)(C)C)on1
inactive: [1] 0.918 | [2] 1.01 | [3] 0.997 | [4] 1.01 | [5] 0.998 | [6] 0.995 | [7] 1.01 | [8] 1.01 | [9] 0.987 | [10] 0.989

COc1cc(OC)nc(Sc2cccc3c2C(=O)OC3C)n1 (stereo not given)
inactive: [1] 0.871 | [2] 1.01 | [3] 0.989 | [4] 1.04 | [5] 1.06 | [6] 0.974 | [7] 0.97 | [8] 0.974 | [9] 0.998 | [10] 1.03

CCCCOCCOC(=O)COc1ccc(Cl)cc1Cl
inactive: [1] 1.09 | [2] 0.966 | [3] 0.991 | [4] 0.867 | [5] 0.952 | [6] 0.98 | [7] 0.93 | [8] 0.984 | [9] 0.993 | [10] 0.96

CCCCCC(C)OC(=O)COc1ccc(Cl)c2cccnc12 (stereo not given)
inactive: [1] 1.01 | [2] 0.887 | [3] 0.956 | [4] 0.945 | [5] 1.03 | [6] 0.889 | [7] 0.915 | [8] 0.953 | [9] 0.934 | [10] 0.853

Clc1ccc(Sc2cc(Cl)c(Cl)cc2Cl)cc1
inactive: [1] 1.05 | [2] 0.943 | [3] 0.993 | [4] 1.04 | [5] 0.985 | [6] 0.98 | [7] 0.984 | [8] 0.986 | [9] 1 | [10] 0.936

Oc1ccc2nc(-c3cscn3)[nH]c2c1
inactive: [1] 0.877 | [2] 1.07 | [3] 0.955 | [4] 0.997 | [5] 0.98 | [6] 0.985 | [7] 0.982 | [8] 1.01 | [9] 0.988 | [10] 1.01

CC(C)NS(=O)(=O)NC(=O)c1cc(-n2c(=O)cc(C(F)(F)F)[nH]c2=O)c(F)cc1Cl
inactive: [1] 1.11 | [2] 1.04 | [3] 1.01 | [4] 1.01 | [5] 0.984 | [6] 0.991 | [7] 1.02 | [8] 0.993 | [9] 1.02 | [10] 0.994

CCc1nc2ncnn2c(N)c1CCCC(=O)O.Cl
inactive: [1] 1.12 | [2] 0.907 | [3] 1.03 | [4] 1 | [5] 1.14 | [6] 0.985 | [7] 1.02 | [8] 1.01 | [9] 1.04 | [10] 1

CN(C)C(=O)SCCCCOc1ccccc1
inactive: [1] 0.993 | [2] 0.957 | [3] 0.967 | [4] 0.99 | [5] 0.915 | [6] 0.973 | [7] 0.992 | [8] 0.984 | [9] 0.983 | [10] 0.993

CC(C)c1cc(Oc2ccccc2)cc(C(C)C)c1NC(=S)NC(C)(C)C
inactive: [1] 0.863 | [2] 0.984 | [3] 0.96 | [4] 0.983 | [5] 0.98 | [6] 0.97 | [7] 0.998 | [8] 0.929 | [9] 0.957 | [10] 1.03

CCCCCCC(C)OC(=O)C(C)Oc1ccc(Cl)cc1C (stereo not given)
inactive: [1] 0.913 | [2] 0.996 | [3] 0.973 | [4] 0.983 | [5] 0.983 | [6] 1 | [7] 1.02 | [8] 0.848 | [9] 1.01 | [10] 0.968

COCCCNc1nc(NC(C)C)nc(SC)n1
inactive: [1] 0.847 | [2] 0.981 | [3] 0.976 | [4] 0.989 | [5] 0.977 | [6] 0.957 | [7] 0.982 | [8] 0.985 | [9] 0.963 | [10] 0.993

COCCOc1ccccc1S(=O)(=O)NC(=O)Nc1nc(OC)nc(OC)n1
inactive: [1] 1.03 | [2] 0.976 | [3] 0.97 | [4] 0.962 | [5] 0.92 | [6] 1 | [7] 1.02 | [8] 1.06 | [9] 0.984 | [10] 0.908

COC(=O)c1c(Cl)ccc(Cl)c1OC
inactive: [1] 1.02 | [2] 1 | [3] 1.01 | [4] 1.04 | [5] 0.942 | [6] 1.02 | [7] 1 | [8] 1.04 | [9] 1.04 | [10] 1.04

COc1nc(NC(=O)NS(=O)(=O)c2ccccc2C(F)(F)F)nc(C(F)(F)F)n1
inactive: [1] 1.06 | [2] 1.03 | [3] 0.979 | [4] 0.971 | [5] 1 | [6] 0.974 | [7] 1 | [8] 1.01 | [9] 0.987 | [10] 1.01

O=c1cccc2n1CCn1c-2cccc1=O
inactive: [1] 1.11 | [2] 1.03 | [3] 0.986 | [4] 0.918 | [5] 1 | [6] 0.995 | [7] 1.02 | [8] 0.969 | [9] 0.993 | [10] 0.98

CS(=O)(=O)c1ccc(C(=O)O)c(N)c1
inactive: [1] 1.13 | [2] 0.993 | [3] 1.01 | [4] 1.02 | [5] 1.03 | [6] 0.994 | [7] 1.03 | [8] 1 | [9] 1.03 | [10] 1.03

O=S(=O)(Oc1ccc(Cl)cc1Cl)c1ccccc1
inactive: [1] 0.953 | [2] 0.956 | [3] 1 | [4] 0.939 | [5] 0.967 | [6] 1.01 | [7] 0.996 | [8] 1.1 | [9] 1.01 | [10] 0.98

C=C1C[C@]23C[C@@]1(O)CC[C@H]2[C@@]12C=C[C@H](O)[C@@](C)(C(=O)O1)[C@H]2[C@@H]3C(=O)O
inactive: [1] 1.24 | [2] 0.966 | [3] 0.999 | [4] 0.921 | [5] 1.01 | [6] 1.02 | [7] 0.947 | [8] 0.915 | [9] 0.931 | [10] 0.95

CCCCC(CC)COC(=O)COc1cc(Cl)c(Cl)cc1Cl (stereo not given)
inactive: [1] 0.936 | [2] 0.97 | [3] 0.93 | [4] 0.984 | [5] 1.03 | [6] 0.987 | [7] 0.993 | [8] 0.807 | [9] 0.999 | [10] 0.948

CCN(CC)C(=O)c1cccc(C)c1
inactive: [1] 1.03 | [2] 0.985 | [3] 1.03 | [4] 1.05 | [5] 1.05 | [6] 0.975 | [7] 0.998 | [8] 1.02 | [9] 0.982 | [10] 0.952
